Sampled rows, rich in hits. Any-hit rate of the full collection: about 2.5%.
MEKK3 PB1 HTS – MEKK3-MEK5 PB1 interaction, increase or decrease; binding response (% of control), % at 10 µM; 290,000 compounds, 1.4% hits; bead-based flow cytometry, Alexa488-MEK5 binding to MEKK3; actives lie on both sides; 0 = blocked by unlabeled MEK5, 100 = vehicle; AID 1529;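 active = binding response more than 3 SD above or below the average of its plate-row segment, actives on both sides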;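 note: Alexa488 bead fluorescence after subtracting the streptavidin-only scavenger bead signal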
Target sequence (Q99759 whole entry, looked up): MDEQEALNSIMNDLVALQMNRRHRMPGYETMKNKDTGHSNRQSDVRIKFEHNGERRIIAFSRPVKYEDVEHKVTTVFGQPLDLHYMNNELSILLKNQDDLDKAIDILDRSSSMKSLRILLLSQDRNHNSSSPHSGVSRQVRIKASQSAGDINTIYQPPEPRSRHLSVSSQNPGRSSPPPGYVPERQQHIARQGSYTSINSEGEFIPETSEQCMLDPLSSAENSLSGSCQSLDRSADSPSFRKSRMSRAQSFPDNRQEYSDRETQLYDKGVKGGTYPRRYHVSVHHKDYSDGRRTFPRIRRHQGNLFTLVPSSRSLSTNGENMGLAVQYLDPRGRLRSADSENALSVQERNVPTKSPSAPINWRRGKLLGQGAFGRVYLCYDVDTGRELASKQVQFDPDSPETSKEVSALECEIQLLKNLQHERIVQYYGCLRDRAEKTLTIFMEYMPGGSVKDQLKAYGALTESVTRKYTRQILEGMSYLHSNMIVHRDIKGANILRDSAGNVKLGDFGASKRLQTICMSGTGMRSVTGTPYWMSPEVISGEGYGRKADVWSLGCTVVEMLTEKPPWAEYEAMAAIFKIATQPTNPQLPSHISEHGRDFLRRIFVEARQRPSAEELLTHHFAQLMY
GRK2 inh – blocks RNA aptamer binding to human GRK2; P25098; bead flow cytometry, FAM-aptamer displacement from GRK2; inhibition of aptamer binding, % at 10 µM; 330,000 compounds, 0.59% hits; AID 488847;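 active = inhibition of aptamer binding above 40%, roughly 3 SD of noise, on plates passing a quality check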;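 note: median bead fluorescence of bound FAM aptamer so fluorescent compounds give negative values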
MEKK2mut PB1 HTS – signal of MEK5 binding to mutant human MEKK2 PB1 domain; bead flow cytometry, Alexa488-MEK5 binding to MEKK2 mutant; percent response, % at 10 µM; 290,000 compounds, 0.35% hits; AID 1530; in the data active = percent response above about 24%, passing the limit was not always enough
MEKK2wt PB1 HTS – raises or lowers MEK5 binding to wildtype human MEKK2 PB1 domain; binding response (% of control), % at 10 µM; AID 1531; 290,000 compounds, 1.1% hits; bead flow cytometry, Alexa488-MEK5 binding to MEKK2 WT; actives lie on both sides; in the data active = binding response below about 67% or above about 130%
MEKK2wt confirm – raises or lowers MEK5 binding to wildtype human MEKK2, retest. shares compounds with MEKK3 PB1 HTS. bead flow cytometry, Alexa488-MEK5 binding to MEKK2 WT; actives lie on both sides. binding response (% of control), % at 10 µM. 5,900 compounds, 2.4% hits; in the data active = binding response below about 16% or above about 210%; inactive = in between
MEKK2mut confirm – signal of MEK5 binding to mutant human MEKK2, retest; shares compounds with MEKK3 PB1 HTS; bead flow cytometry, Alexa488-MEK5 binding to MEKK2 mutant; percent response, % at 10 µM; 5,900 compounds, 2% hits; in the data active = percent response mostly above about 71%, no sharp cut-off; inactive = mostly below about 38%;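 note: higher means compound restores mutant binding toward wildtype level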
MEKK3-MEK5 inh – confirmation of inhibitors of MEK5 binding to human MEKK3; shares compounds with MEKK3 PB1 HTS; bead flow cytometry, Alexa488-MEK5 binding to MEKK3; active compounds read low; binding response (% of control), % at 10 µM; 5,900 compounds, 1.8% hits;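 active = binding response below 72% of control, or above a set upper limit, though filed actives all read lower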;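 note: 100% = DMSO only wells and 0% = binding blocked by excess unlabeled MEK5; lower values mean stronger disruption of MEK5 binding to MEKK3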
The depositor's hits bear a star; . = not tested or not shown; [ ] = remark or other dose.

SMILES | MEKK3 PB1 HTS | GRK2 inh | MEKK2mut PB1 HTS | MEKK2wt PB1 HTS | MEKK2wt confirm | MEKK2mut confirm | MEKK3-MEK5 inh
O=C(NCCC1=CCCCC1)C(=O)NCc1ccccc1 | 108.0 | 4.0 | -1.0 | 99.0 | . | . | .
Cc1c(CN(C)C(=O)CSc2nc(-c3ccco3)cc(C(F)(F)F)n2)cnn1C | 107.0 | 0.0 | 6.0 | 107.0 | . | . | .
Cc1ccc(Cn2cnc3ccccc32)cc1C | 74.0*[inhibitor] | 0.0 | -1.0 | 98.0 | 108.0 | 4.0 | 107.0
Cc1cc(C(=O)c2cnc(/N=C/N(C)C)s2)cc(C)c1O | 0.0*[inhibitor] | 0.0 | -17.0 | 0.0*[inhibitor] | 109.0 | 4.0 | 104.0
CC1CC1C(=O)OCC(=O)Nc1ccc(N=Nc2ccccc2)cc1 (stereo not drawn) | 136.0* | 4.0 | 5.0 | 107.0 | 99.0 | -3.0 | 95.0
O=C(c1ccc([N+](=O)[O-])cc1)N(C1=NCCCCS1)c1ccccc1 | 79.0*[inhibitor] | 1.0 | -6.0 | 76.0 | 159.0 | 44.0 | 104.0
c1ccc(C2=Nc3ccccc3NC(c3ccccc3)C2)cc1 (stereo not drawn) | 105.0 | 1.0 | 3.0 | 103.0 | . | . | .
O=C(Nc1nnc(-c2ccccc2Cl)s1)C1CCN(S(=O)(=O)c2ccc(Cl)cc2)CC1 | 140.0* | 3.0 | 0.0 | 100.0 | 101.0 | 0.0 | 101.0
COc1ccc(OC)c(N2Cc3cc(C)c(C)cc3C2)c1 | 8.0*[inhibitor] | 3.0 | -27.0 | 10.0*[inhibitor] | 91.0 | -5.0 | 98.0
CC(C)c1ccc(-c2csc(NC(=O)c3cccs3)c2C(=O)O)cc1 | 105.0 | 1.0 | 4.0 | 107.0 | . | . | .
COc1ccc(Cn2c(-c3ccc(Br)cc3)c[n+]3ccccc23)cc1 | 110.0 | 0.0 | 36.0 | 140.0* | 118.0 | 11.0 | 106.0
O=C(COC(=O)CNC(=O)c1cccc(Br)c1)Nc1nnc(-c2ccccc2)o1 | . | 3.0 | . | . | . | . | .
COc1ccc(Cn2c(=O)[nH]c3cc(C(=O)N4CCN(c5ccccc5)CC4)ccc3c2=O)cc1 | 102.0 | 2.0 | -1.0 | 100.0 | . | . | .
CC(C)(C)c1cc(C(=O)N/N=C/c2ccc(F)cc2)n(-c2ccccc2)n1 | 102.0 | 0.0 | 3.0 | 99.0 | . | . | .
Cc1csc(Sc2nc3c(c(=O)[nH]c(=O)n3C)n2CCCc2ccccc2)n1 | 2.0*[inhibitor] | 3.0 | -21.0 | 1.0*[inhibitor] | 91.0 | -10.0 | 93.0
COc1cc(/C=N/N=C(N)N)ccc1OCc1ccc(Cl)cc1 | 122.0 | 0.0 | 69.0* | 230.0* | 180.0 | 48.0 | 102.0
CCOc1ccc(C2N(c3cc(C)on3)C(=O)C3CCCN32)cc1OC (stereo not drawn) | -1.0*[inhibitor] | 2.0 | -17.0 | -2.0*[inhibitor] | 108.0 | 6.0 | 104.0
c1ccc(SCc2nc3ccccc3[nH]2)cc1 | 99.0 | 0.0 | 2.0 | 104.0 | . | . | .
O=C(OCC(=O)N1CCN(c2ccccc2)CC1)c1cccc([N+](=O)[O-])c1 | . | 4.0 | . | . | . | . | .
Nc1ccc(Nc2ccccc2N)cc1 | 60.0*[inhibitor] | 9.0 | -3.0 | 69.0 | 78.0 | 7.0 | 60.0*
CN(C)CCN1C(=O)c2oc3ccc(Cl)cc3c(=O)c2C1c1cccc(Br)c1 (stereo not drawn) | 129.0* | 2.0 | 14.0 | 139.0* | 114.0 | 8.0 | 105.0
Cc1ccc(NC(=O)c2c3c(nc4ccccc24)CCC3)cc1 | 72.0*[inhibitor] | 2.0 | -2.0 | 84.0 | 107.0 | 5.0 | 103.0
CN(C)CCCn1cnc2c(c1=N)C(c1ccccc1)c1ccc3ccccc3c1O2 (stereo not drawn) | 101.0 | 0.0 | 26.0* | 170.0* | 194.0 | 64.0 | 103.0
CN1CCN(C2Cc3ccccc3Sc3ccc(Cl)cc32)CC1 (stereo not drawn) | . | 0.0 | . | . | . | . | .
CC(C)N1CCc2c(sc(NC(=O)c3ccc(S(=O)(=O)N4CCc5ccccc54)cc3)c2C(N)=O)C1 | 107.0 | 0.0 | 56.0* | 196.0* | 164.0 | 27.0 | 99.0
CC(/C=N/n1c(-c2ccco2)n[nH]c1=S)=C\c1ccccc1 | 134.0* | 0.0 | 0.0 | 104.0 | 98.0 | -2.0 | 102.0

Assay outcomes from PubChem.
